Reference: PubChem BioAssay (NCI)
About 83,000 compounds went through this panel and 20% of them were active in at least one assay; those are over-represented in the sample as a whole.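 Step 1: grow cells in 96-well plates. Step 2: add test compound at a single concentration. Step 3: incubate 48 h. Step 4: record percent growth.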 Values without a mark were called inactive. Activity calls are given as the source filed them. The calls were made as follows: active = growth percent below 10; inactive = the rest.

System: HCT-15 colon
Assay: NCI-60 one-dose screen, 48 h (100 = growth as untreated, 0 = no growth, -100 = all killed)
Details: 10 µM unless noted

| Structure (SMILES) | growth |
| --- | --- |
| CN(C)CCN1C(=O)c2cccc3c(-c4ccc(-c5nc6c7ccccc7c7ccccc7c6[nH]5)cc4)ccc(c23)C1=O | 102% |
| O=C(Nc1ccc(N2CCCCC2)c(Cl)c1)c1ccc(Br)o1 | 61.1% |
| COc1ccc(OC)c(Nc2nc3nonc3nc2Nc2cccc(Br)c2)c1 | 13.1% |
| O=C(NCCN1CCC(O)CC1)c1cc2c(o1)C(=O)c1ccccc1C2=O | -80.8% (active) |
| COc1cc(/C=C/C(=O)c2cccc(-n3cc(-c4ccccc4)[nH]c3=O)c2)cc(OC)c1OC | 0.0594% (active) |
| Fc1ccc(Nc2nc(Nc3ccc(-c4nc5ccccc5[nH]4)cc3)c3cn[nH]c3n2)cc1 | -41.2% (active) |
| COc1ccc(-c2nc3sc4c(c3c(=O)[nH]2)CCCC4)c2ccccc12 | 6.37% (active) |
| O=[N+]([O-])c1ccccc1C(O)Cc1ccc2ccccc2n1 (centres undefined) | 105% |
| N#Cc1c(NC(=O)c2ccccc2I)sc2c1CCCC2 | 21.5% |
| NC(=O)c1c(NC(=O)c2ccc(C(F)(F)F)cc2Cl)sc2c1CCC(=O)C2 | -35% (active) |
| COc1cc(CNC(=O)/C=C/C=C/c2ccc3c(c2)OCO3)ccc1OCc1cn(-c2ccc(Cl)c(Cl)c2)nn1 | -49.9% (active) |
| CSc1ccc(Cl)c(C(=O)Nc2sccc2C(N)=O)c1 | 98.8% |
| COc1cc(-c2cccc([N+](=O)[O-])c2)c(-c2nc(-c3ccccc3)c(-c3ccccc3)n2C2CC2)cc1OC | 56% |
| O=C(/C=C/C12c3ccccc3C(c3ccccc31)C1C(=O)NC(=O)C12)c1ccc(Cl)cc1 (centres undefined) | -43.1% (active) |
| O=S(=O)(Nc1ccsc1-c1nc(-c2ccccc2)no1)c1cc(Cl)cc(Cl)c1 | 91.9% |
| C[C@H]1[C@H]2C3=CC[C@@H]4[C@@]5(C)C/C(=C/c6ccncc6)C(=O)C(C)(C)[C@@H]5CC[C@@]4(C)[C@]3(C)CC[C@@]2(C(=O)N2CCN(C)CC2)CC[C@@H]1C | 66% |
| C=C1C(=O)O[C@H]2[C@H]1CC/C(C(=O)NCCCCCCCCNC(=O)/C1=C/CC[C@@]3(C)O[C@H]3[C@H]3OC(=O)C(=C)[C@@H]3CC1)=C\CC[C@@]1(C)O[C@@H]21 | 107% |
| CC(C)OC(=O)NNC(=O)c1ccncc1 | 101% |
| COc1cc2c(=O)n(CCCn3ccnc3)c3c4cc5c(cc4ccc3c2cc1OC)OCO5 | 10.1% |
| COc1cc(/C=C/c2nc(Nc3ccc(S(=O)(=O)Nc4cc(C)on4)cc3)c3ccccc3n2)ccc1O | 31.8% |

| Structure (SMILES) | growth |
| --- | --- |
| C[C@@H]1CC[C@@H]2[C@@H]1[C@H](OC(=O)/C=C/c1ccccc1)[C@]1(CCCOCCOCCOCCOC(=O)CCCC[C@@H]3SC[C@@H]4NC(=O)N[C@@H]43)C[C@@H](OC(=O)CO)[C@@]2(C)O1 | 106% |
| O=C(CCCCCCCn1cc(-c2cccnc2)nn1)Nc1ccccc1-c1ccccc1 | 24.1% |
| O=C(NCc1cn(Cc2cccc(Oc3ccccc3)c2)nn1)c1cccnc1NCc1ccc(Cl)cc1 | 21.7% |
| CCOC(=O)c1c(C)nc2c(c1N)/C(=C/c1ccc(OC)cc1)C(=O)N2Cc1ccc(F)cc1 | -80.6% (active) |
| O=C(O)c1ccc(CO)o1 | 103% |
| CN(C)CN1CCN(c2ccc3nc(-c4ccc5nc(-c6ccc(C(F)(F)F)cc6)[nH]c5c4)[nH]c3c2)CC1 | 91.6% |
| COc1ccc(-c2nc3ccccn3c2/C=C/C(=O)c2cc(OC)c(OC)c(OC)c2)cc1 | 50.4% |
| Cc1nc(Nc2ccc(S(=O)(=O)Nc3cc(C)on3)cc2)c2ccccc2n1 | 99.1% |
| C#C[C@]1(O)CC[C@H]2[C@@H]3CC=C4c5sc(N=C(N)N)nc5CC[C@]4(C)[C@H]3CC[C@@]21C | -60.8% (active) |
| Clc1ccc2[nH]c3c(NCCCN4CCOCC4)ncnc3c2c1 | 84.1% |
| Cc1cc(C(c2ccccc2)c2ccccc2)ccc1NS(=O)(=O)c1ccccc1 | 96.3% |
| COc1cc(NC(=O)c2cccc(-c3cc(=O)c4c(O)c(OC)c(OC)cc4o3)c2)cc(OC)c1OC | 59.9% |
| Cc1ccc(S(=O)(=O)N(CC[C@@H]2C[C@H]2c2cc3ccccc3o2)C(=O)NC2CCCCC2)cc1 | 92.3% |
| CC(C)CCC[C@@H](C)[C@H]1CCC2C3=CCC4C(=O)C=CC(=O)C4C3CC[C@@]21C (some centres undefined) | 3.29% (active) |
| Cc1ccc(/C=C(\C#N)n2nnc3cc(Cl)c(Cl)cc32)cc1 | 11.7% |
| COc1cc(C2C=C(c3cccc(NC(C)=O)c3)Nc3ncnn32)cc(OC)c1OC (centres undefined) | 41.4% |
| CC(=[N-])N1CCC[C@@H](Nc2c3ccccc3nc3ccccc23)C1.[Cl][Pt].[NH-]CCC[NH-] | 48.2% |
| O=C(/C=C/C12c3ccccc3C(c3ccccc31)C1C(=O)NC(=O)C12)c1ccccc1 (centres undefined) | 20% |
| COc1cc2ccccc2cc1C(=O)NC(=S)Nc1ccc(-c2nc3ccccc3[nH]2)cc1 | 78.5% |
